Records with an inconclusive call do not appear. Where a call stands in place of a potency, no number is given. Calls of active or inactive are those of the source. The call rests on the fitted dose curve; in most records, active means well fitted inhibition curve with a large enough effect; inconclusive means small, poorly fitted or top-dose-only effect; inactive means flat fitted curve, though single readings scatter.
How the values were obtained:
Test in all cases: qHTS profiling for inhibitors of Plasmodium falciparum proliferation (AID 504749); further: nearly all actives have a fitted effect of over 60% in size
Conditions in all cases: P. falciparum in erythrocytes, SYBR Green DNA, 72 h; series mostly up to 28.7 µM
AS120 = test system: AS120
Summary of the method: (§1)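 Infected RBCs, 0.3% parasitemia/2.5% Hct final; cpd 72 h, 37 C, 5% CO2; lysis buffer with saponin/triton/SYBR Green I, o/n RT dark; FI 485/535; norm. to artemisinin (0.29 uM) and DMSO.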

ATS189 = test system: ATS189
Summary of the method: as §1

ATS95 = test system: ATS95
Summary of the method: as §1

C2A = test system: C2A
Summary of the method: as §1

CP185 = test system: CP185
Summary of the method: as §1

CP191 = test system: CP191
Summary of the method: as §1

CP192 = test system: CP192
Summary of the method: as §1

CP194 = test system: CP194
Summary of the method: as §1

CP201 = test system: CP201
Summary of the method: as §1

CP203 = test system: CP203
Summary of the method: as §1
Potency means the concentration at half of the fitted maximal effect.

| Structure (SMILES) | Potency (AS120) | Potency (ATS189) | Potency (ATS95) | Potency (C2A) | Potency (CP185) | Potency (CP191) | Potency (CP192) | Potency (CP194) | Potency (CP201) | Potency (CP203) |
| --- | --- | --- | --- | --- | --- | --- | --- | --- | --- | --- |
| NCCNCCNCCNCCN | inactive | inactive | inactive | inactive | inactive | inactive | inactive | inactive | inactive | inactive |
| CCCCCCCCCCCCCCCC(=O)NCCO | inactive | inactive | inactive | inactive | inactive | inactive | inactive | inactive | inactive | inactive |
| COc1cc2[nH]c(=O)[nH]c(=O)c2cc1OC | inactive | inactive | inactive | inactive | inactive | inactive | inactive | inactive | inactive | inactive |
| O=c1cc[nH]c(=S)[nH]1 | inactive | inactive | inactive | inactive | inactive | inactive | inactive | inactive | inactive | inactive |
| Cc1ncc(COP(=O)(O)O)c(C=O)c1O | inactive | inactive | inactive | inactive | inactive | inactive | inactive | inactive | inactive | inactive |
| OCC(O)CN1CCN(c2ccccc2)CC1 (centres undefined) | inactive | inactive | inactive | inactive | inactive | inactive | inactive | inactive | inactive | inactive |
| CC(C)(C)NCC(O)COc1ccc(NC(=O)NC2CCCCC2)cc1 (centres undefined) | inactive | inactive | inactive | inactive | inactive | inactive | inactive | inactive | inactive | inactive |
| COc1ccc(S(=O)(=O)Nc2nnc(CC(C)C)s2)cc1 | inactive | inactive | inactive | inactive | inactive | inactive | inactive | inactive | inactive | inactive |
| COc1cc(C)c(Cc2cnc(N)nc2N)cc1OC | inactive | inactive | inactive | inactive | inactive | inactive | inactive | inactive | inactive | inactive |
| O=S(=O)(O)c1cc(I)c(O)c2ncccc12 | inactive | inactive | inactive | inactive | inactive | inactive | inactive | inactive | inactive | inactive |
| C#CCN(C)Cc1ccccc1 | inactive | inactive | inactive | inactive | inactive | inactive | inactive | inactive | inactive | inactive |
| CC(C)(C)C(=O)NCCCC(=O)O | inactive | inactive | inactive | inactive | inactive | inactive | inactive | inactive | inactive | inactive |
| NS(=O)(=O)c1cc2c(cc1Cl)NC(CSCc1ccccc1)=NS2(=O)=O | inactive | inactive | inactive | inactive | inactive | inactive | inactive | inactive | inactive | inactive |
| CCCOC(=O)c1ccccc1 | inactive | inactive | inactive | inactive | inactive | inactive | inactive | inactive | inactive | inactive |
| O=C(O)c1ccccc1-c1ccc(C(F)(F)F)cc1 | inactive | inactive | inactive | inactive | inactive | inactive | inactive | inactive | inactive | inactive |
| N[C@@H](CSCCCO)C(=O)O | inactive | inactive | inactive | inactive | inactive | inactive | inactive | inactive | inactive | inactive |
| CCCn1cnc2c1c(=O)n(CCCCC(C)=O)c(=O)n2C | inactive | inactive | inactive | inactive | inactive | inactive | inactive | inactive | inactive | inactive |
| O=S(=O)(O)NC1CCCCC1 | inactive | inactive | inactive | inactive | inactive | inactive | inactive | inactive | inactive | inactive |
| CCCCC(CC)COC(=O)c1ccccc1O (centres undefined) | inactive | inactive | inactive | inactive | inactive | inactive | inactive | inactive | inactive | inactive |
| O=Cc1ccccc1C=O | inactive | inactive | inactive | inactive | inactive | inactive | inactive | inactive | inactive | inactive |
| CCCCCCCCCCCCOS(=O)(=O)O | inactive | inactive | inactive | inactive | inactive | inactive | inactive | inactive | inactive | inactive |
| CCN(CC)CCNC(=O)c1c(C)[nH]c(/C=C2\C(=O)Nc3ccc(F)cc32)c1C | 7080 nM (active) | 8910 nM (active) | 7080 nM (active) | 11200 nM (active) | 7080 nM (active) | 7940 nM (active) |  |  |  | 10700 nM (active) |
| Cn1c(=O)c2c(ncn2CC2OCCO2)n(C)c1=O | inactive | inactive | inactive | inactive | inactive | inactive | inactive | inactive | inactive | inactive |
| CC(=O)NC(Cc1ccccc1)C(=O)O (centres undefined) | inactive | inactive | inactive | inactive | inactive | inactive | inactive | inactive | inactive | inactive |
| CC(O)COc1ccccc1 (centres undefined) | inactive | inactive | inactive | inactive | inactive | inactive | inactive | inactive | inactive | inactive |
| CC1(C)OC(=O)NC1=O | inactive | inactive | inactive | inactive | inactive | inactive | inactive | inactive | inactive | inactive |

| Structure (SMILES) | Potency (AS120) | Potency (ATS189) | Potency (ATS95) | Potency (C2A) | Potency (CP185) | Potency (CP191) | Potency (CP192) | Potency (CP194) | Potency (CP201) | Potency (CP203) |
| --- | --- | --- | --- | --- | --- | --- | --- | --- | --- | --- |
| NC(CSCC(=O)O)C(=O)O (centres undefined) | inactive | inactive | inactive | inactive | inactive | inactive | inactive | inactive | inactive | inactive |
| CCN(CC)CCSC(=O)C(c1ccccc1)c1ccccc1 | inactive | inactive | inactive | inactive | inactive | inactive | inactive | inactive | inactive | inactive |
| [O-][n+]1cccc(CO)c1 | inactive | inactive | inactive | inactive | inactive | inactive | inactive | inactive | inactive | inactive |
| CCC(=O)c1ccc(O)cc1 | inactive | inactive | inactive | inactive | inactive | inactive | inactive | inactive | inactive | inactive |
| CCCCc1ncc(/C=C(\Cc2cccs2)C(=O)O)n1Cc1ccc(C(=O)O)cc1 | inactive | inactive | inactive | inactive | inactive | inactive | inactive | inactive | inactive | inactive |
| CC(=O)CCC(=O)O | inactive | inactive | inactive | inactive | inactive | inactive | inactive | inactive | inactive | inactive |
| Nc1ncnc2c1ncn2[C@@H]1O[C@H](CO)[C@@H](O)[C@H]1O | inactive | inactive | inactive | inactive | inactive | inactive | inactive | inactive | inactive | inactive |
| Oc1cn2c(n1)Nc1ccc(Cl)c(Cl)c1C2 | inactive | inactive | inactive | inactive | inactive | inactive | inactive | inactive |  | inactive |
| Cc1cccc(C)c1NC(=O)CN(CC(=O)O)CC(=O)O | inactive | inactive | inactive | inactive | inactive | inactive | inactive | inactive | inactive | inactive |
| CCCCN(CCCC)CC(O)c1cc(Cl)cc2c1-c1ccc(Cl)cc1/C2=C/c1ccc(Cl)cc1 (centres undefined) | 10 nM (active) | 12.6 nM (active) | 12.6 nM (active) | 44.7 nM (active) | 31.6 nM (active) | 28.2 nM (active) | 47.8 nM (active) | 47.8 nM (active) | 151 nM (active) | 19 nM (active) |
| Oc1cccc(O)c1 | inactive | inactive | inactive | inactive | inactive | inactive | inactive | inactive | inactive | inactive |
| Cc1cc(C(C#N)c2ccc(Cl)cc2)c(Cl)cc1NC(=O)c1cc(I)cc(I)c1O (centres undefined) | inactive | inactive | inactive | inactive | inactive | inactive | inactive | inactive | inactive | inactive |
| COc1ccc(Cl)cc1C(=O)NCCc1ccc(S(=O)(=O)NC(=O)NC2CCCCC2)cc1 | inactive | inactive | inactive | inactive | inactive | inactive | inactive | inactive | inactive | inactive |
| CC(=O)Oc1ccc(C2(c3ccc(OC(C)=O)cc3)C(=O)Nc3ccccc32)cc1 | inactive | inactive | inactive | inactive | inactive | inactive | inactive | inactive | inactive | inactive |
| CC(O)CN(CCN(CC(C)O)CC(C)O)CC(C)O (centres undefined) | inactive | inactive | inactive | inactive | inactive | inactive | inactive | inactive | inactive | inactive |
| CC1(C)CO[C@@H](CC(=O)O)CN1 | inactive | inactive | inactive | inactive | inactive | inactive | inactive | inactive | inactive | inactive |
| COc1ccc2c(c1)C(=O)N(CCc1ccc(S(=O)(=O)NC(=O)NC3CCCCC3)cc1)C(=O)C2(C)C | inactive | inactive | inactive | inactive | inactive | inactive | inactive | inactive | inactive | inactive |
| Cc1cc(O)cc2c1O[C@](C)(CCC[C@H](C)CCC[C@H](C)CCCC(C)C)CC2 | inactive | inactive | inactive | inactive | inactive | inactive | inactive | inactive | inactive | inactive |
| Cc1c(Cl)cccc1Nc1ccccc1C(=O)O | inactive | inactive | inactive | inactive | inactive | inactive | inactive | inactive | inactive | inactive |
| CC(=O)c1ccc2c(c1)N(CCCN(C)C)c1ccccc1S2 | inactive | inactive | inactive | inactive | inactive | inactive | inactive |  | inactive |  |
| Cc1cc(CC(=O)O)n(C)c1C(=O)c1ccc(Cl)cc1 | inactive | inactive | inactive | inactive | inactive | inactive | inactive | inactive | inactive | inactive |
| COc1ccc2[nH]c(S(=O)Cc3ncc(C)c(OC)c3C)nc2n1 (centres undefined) | 8910 nM (active) |  |  |  |  |  | inactive | inactive | inactive | inactive |
| CCN(CC)CCNC(C(=O)OCCC(C)C)c1ccccc1 (centres undefined) |  |  |  |  |  |  |  |  |  | 9530 nM (active) |
| NCCNCCNCCN | inactive | inactive |  | inactive | inactive | inactive | inactive | inactive | inactive | inactive |
| Nc1ccc(S(=O)(=O)Nc2ccc(Cl)nn2)cc1 |  |  |  |  |  | 1120 nM (active) | inactive | inactive | inactive | inactive |
